Assay results: PubChem BioAssay (Tox21)
Records with an inconclusive call do not appear. The source made the active and inactive calls. Unless noted, the call rests on the fitted dose curve; in most records, active means well fitted curve in the direction sought with a large enough effect in the repeat runs; inconclusive means weak or mixed curves; inactive means no such curve, though single readings can be large; an effect the other way counts as inactive or inconclusive.

Legend:
[1] = qHTS assay to identify small molecule agonists of the peroxisome proliferator-activated receptor delta (PPARd) signaling pathway - cell viability counter screen (AID 743211); further: nearly all actives have a fitted effect of over 55% in size; further: potency means the concentration at half of the fitted maximal effect
Summary of the method: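 Following 5 h plating at 37 C and 5% CO2, PPARd UAS-bla HEK293H cells took up test compounds for 17 h. Viability was quantified by luminescence 30 min after CellTiter-Glo addition at room temperature.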

[2] = qHTS assay to identify small molecule antagonists of the peroxisome proliferator-activated receptor delta (PPARd) signaling pathway - cell viability counter screen (AID 743213); further: nearly all actives have a fitted effect of over 50% in size; further: potency means the concentration at half of the fitted maximal effect
Summary of the method: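 CellTiter-Glo was added to PPARd-bla HEK293H wells following 17 h compound treatment in the presence of 300 nM L165041. Luminescence was recorded after 30 min at room temperature.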

[3] = qHTS assay to identify small molecule agonists of the farnesoid-X-receptor (FXR) signaling pathway - cell viability counter screen (AID 743218); further: nearly all actives have a fitted effect of over 45% in size; further: potency means the concentration at half of the fitted maximal effect
Summary of the method: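 FXR-UAS-bla HEK 293T cells, plated 5 h at 37 C, were exposed to compounds for 16 h at 37 C. CellTiter-Glo was then added to the same wells as the bla readout; luminescence read after 30 min at room temperature.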

[4] = biological target: Bile acid receptor (Homo sapiens) (UniProt Q96RI1); assay: qHTS assay to identify small molecule agonists of the farnesoid-X-receptor (FXR) signaling pathway (AID 743220; active means well fitted activation curve with a large enough effect in the signal ratio in the repeat runs, not every such curve was filed as active; the % refers to the signal ratio)
Chain of Bile acid receptor (Homo sapiens) (Q96RI1 whole entry, looked up): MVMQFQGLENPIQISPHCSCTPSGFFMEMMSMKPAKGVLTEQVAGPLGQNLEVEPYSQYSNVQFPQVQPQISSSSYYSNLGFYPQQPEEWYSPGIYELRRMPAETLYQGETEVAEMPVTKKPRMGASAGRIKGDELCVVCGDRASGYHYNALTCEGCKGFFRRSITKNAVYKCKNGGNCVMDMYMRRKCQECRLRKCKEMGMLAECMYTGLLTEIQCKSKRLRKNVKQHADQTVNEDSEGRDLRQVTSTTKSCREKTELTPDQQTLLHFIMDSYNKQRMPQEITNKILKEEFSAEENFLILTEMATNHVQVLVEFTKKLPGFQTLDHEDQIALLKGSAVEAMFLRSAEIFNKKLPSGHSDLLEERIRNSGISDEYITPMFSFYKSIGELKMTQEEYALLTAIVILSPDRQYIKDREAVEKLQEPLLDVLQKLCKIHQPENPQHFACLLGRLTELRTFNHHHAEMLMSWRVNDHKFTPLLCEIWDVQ
Summary of the method: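 Beta-lactamase reporter under UAS control in GeneBLAzer FXR HEK 293T cells (5000/well) measured with LiveBLAzer FRET substrate after 2 h at room temperature. Compound exposure lasted 16 h at 37C.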

[5] = biological target: Vitamin D3 receptor (Homo sapiens) (UniProt P11473); assay: qHTS assay to identify small molecule agonists of the vitamin D receptor (VDR) signaling pathway (AID 743222; calls by dose curve)
Chain of Vitamin D3 receptor (Homo sapiens) (P11473 whole entry, looked up): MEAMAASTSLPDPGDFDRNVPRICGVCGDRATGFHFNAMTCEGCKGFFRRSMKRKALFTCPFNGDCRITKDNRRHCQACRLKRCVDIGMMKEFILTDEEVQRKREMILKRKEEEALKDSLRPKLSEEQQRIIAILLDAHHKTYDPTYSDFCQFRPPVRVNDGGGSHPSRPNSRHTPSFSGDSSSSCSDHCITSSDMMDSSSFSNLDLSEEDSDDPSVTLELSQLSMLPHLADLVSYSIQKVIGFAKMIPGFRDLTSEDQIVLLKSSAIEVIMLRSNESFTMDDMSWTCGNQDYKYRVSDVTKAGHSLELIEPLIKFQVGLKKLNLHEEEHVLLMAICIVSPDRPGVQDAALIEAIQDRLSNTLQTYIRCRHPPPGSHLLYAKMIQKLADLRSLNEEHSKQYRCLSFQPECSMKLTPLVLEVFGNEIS
Summary of the method: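 VDR-bla cells were plated 4 h at 37C/5% CO2, then exposed to compounds in DMSO for 16 h. After LiveBLAzer B/G FRET substrate addition and 2 h at room temperature, beta-lactamase reporter fluorescence was read.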

[6] = biological target: Vitamin D3 receptor (Homo sapiens) (UniProt P11473); assay: qHTS assay to identify small molecule antagonists of the vitamin D receptor (VDR) signaling pathway (AID 743223; active means well fitted inhibition curve with a large enough effect in the signal ratio in the repeat runs, not every such curve was filed as active; the % refers to the signal ratio)
Summary of the method: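 Beta-lactamase activity in VDR-bla cells is measured by FRET substrate fluorescence (2 h, room temperature) after cells spend 16 h at 37C with test compound and 3 nM final 1alpha,25-dihydroxyvitamin D3.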

[7] = qHTS assay to identify small molecule agonists of the vitamin D receptor (VDR) signaling pathway - cell viability counter screen (AID 743224); further: series mostly up to about 63 µM; nearly all actives have a fitted effect of over 50% in size
Summary of the method: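 VDR-bla cells were preincubated 4 h at 37C/5% CO2, then exposed to compounds for 16 h. After the 2 h room-temperature bla FRET read, CellTiter-Glo was added to the same wells and luminescence read after 30 min.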

[8] = qHTS assay to identify small molecule antagonists of the vitamin D receptor (VDR) signaling pathway - cell viability counter screen (AID 743225); further: nearly all actives have a fitted effect of over 50% in size; further: potency means the concentration at half of the fitted maximal effect
Summary of the method: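 In this counter screen, VDR-bla HEK 293T cells receive test compound plus 3 nM final calcitriol for 16 h at 37C. Room-temperature steps of 2 h with the beta-lactamase substrate, then 30 min with CellTiter-Glo, precede the luminescence read.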

[9] = qHTS assay to identify small molecule agonists of the NFkB signaling pathway - cell viability counter screen (AID 1159515; calls by dose curve; further: nearly all actives have a fitted effect of over 55% in size; further: potency means the concentration at half of the fitted maximal effect)
Summary of the method: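 NFkB-bla ME-180 cells, 2,000/well, were plated overnight at 37 C, 5% CO2, then exposed to compounds in DMSO for 5 hr. After the bla FRET read, CellTiter-Glo was added to the same wells; luminescence was read after 30 min at room temperature.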

[10] = qHTS assay to identify small molecule agonists of the endoplasmic reticulum stress response signaling pathway (AID 1159516; active means well fitted activation curve with a large enough effect in the signal ratio in the repeat runs, not every such curve was filed as active; the % refers to the signal ratio)
Summary of the method: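 CellSensor ESRE-bla HeLa cells, carrying a beta-lactamase reporter driven by the ER stress response element, were plated overnight and exposed to compounds for 5 hr at 37 C. Reporter activity was read as FRET substrate fluorescence after 2 hr at room temperature.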

[11] = qHTS assay to identify small molecule agonists of the endoplasmic reticulum stress response signaling pathway - cell viability counter screen (AID 1159517; calls by dose curve; further: series mostly up to about 61 µM; nearly all actives have a fitted effect of over 50% in size)
Summary of the method: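 ESRE-bla HeLa cells, 1,500 per well, seeded overnight then treated with compounds for 5 hr at 37 C. After the beta-lactamase read, viability in the same wells is measured by CellTiter-Glo luminescence after 30 min at room temperature.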

[12] = qHTS assay to identify small molecule antagonists of the retinoid-related orphan receptor gamma (ROR-gamma) signaling pathway - cell viability counter screen (AID 1159520); further: nearly all actives have a fitted effect of over 50% in size; further: potency means the concentration at half of the fitted maximal effect
Summary of the method: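 Tet-on ROR gamma CHO cells were given compounds for 2 hr, then doxycycline hyclate at 1 uM final, and incubated 16 hr at 37 C. Viability was measured as ATP content by CellTiter-Glo luminescence.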

[13] = biological target: Nuclear receptor ROR-gamma (Homo sapiens) (UniProt P51449); assay: qHTS assay to identify small molecule antagonists of the retinoid-related orphan receptor gamma (ROR-gamma) signaling pathway (AID 1159521; further: nearly all actives have a fitted effect of over 50% in size; further: potency means the concentration at half of the fitted maximal effect)
Summary of the method: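 Screening format: cell-based luciferase reporter in CHO cells with doxycycline-inducible RORγ. Compound pre-exposure lasts 2 h, doxycycline is 1 uM final, induction runs 16 h at 37 C, and ONE-Glo luminescence is read.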

[14] = qHTS assay to identify small molecule agonists of the AP-1 signaling pathway - cell viability counter screen (AID 1159525; calls by dose curve; further: nearly all actives have a fitted effect of over 55% in size; further: potency means the concentration at half of the fitted maximal effect)
Summary of the method: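 AP-1-bla ME-180 cells in Opti-MEM with 0.5% dialyzed FBS, compound exposure 5 h at 37 C in 15-point titration. Viability read in the same wells as ATP content by CellTiter-Glo luminescence, normalised to tetra-n-octylammonium bromide and DMSO controls.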

[15] = biological target: Retinoic acid receptor RXR-alpha (Homo sapiens) (UniProt P19793); assay: qHTS assay to identify small molecule agonists of the RXR signaling pathway (AID 1159527; calls by dose curve; further: nearly all actives have a fitted effect of over 35% in size; further: potency means the concentration at half of the fitted maximal effect)
Chain of Retinoic acid receptor RXR-alpha (Homo sapiens) (P19793 whole entry, looked up): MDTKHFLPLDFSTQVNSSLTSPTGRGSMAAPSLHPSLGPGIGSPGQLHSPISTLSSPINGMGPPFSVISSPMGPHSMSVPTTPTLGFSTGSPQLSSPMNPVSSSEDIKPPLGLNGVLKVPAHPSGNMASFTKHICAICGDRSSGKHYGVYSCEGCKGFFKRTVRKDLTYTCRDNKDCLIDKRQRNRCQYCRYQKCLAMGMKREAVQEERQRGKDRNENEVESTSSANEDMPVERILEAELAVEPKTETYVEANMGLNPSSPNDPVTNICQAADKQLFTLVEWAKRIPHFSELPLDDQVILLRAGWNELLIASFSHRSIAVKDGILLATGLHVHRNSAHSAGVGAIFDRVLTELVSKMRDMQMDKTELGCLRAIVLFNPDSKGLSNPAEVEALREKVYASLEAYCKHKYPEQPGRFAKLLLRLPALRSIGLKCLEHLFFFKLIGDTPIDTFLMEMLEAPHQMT
Summary of the method: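 Fluorescence ratio readout (460 vs 530 nm) from GeneBLAzer RXR-alpha HEK 293T cells after 16 hr compound treatment; cells seeded 5 hr beforehand in low-serum, charcoal-stripped medium.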

[16] = biological target: Peroxisome proliferator-activated receptor delta (Homo sapiens) (UniProt Q03181); assay: qHTS assay to identify small molecule agonists of the peroxisome proliferator-activated receptor delta (PPARd) signaling pathway (AID 743212; calls by dose curve)
Chain of Peroxisome proliferator-activated receptor delta (Homo sapiens) (Q03181 whole entry, looked up): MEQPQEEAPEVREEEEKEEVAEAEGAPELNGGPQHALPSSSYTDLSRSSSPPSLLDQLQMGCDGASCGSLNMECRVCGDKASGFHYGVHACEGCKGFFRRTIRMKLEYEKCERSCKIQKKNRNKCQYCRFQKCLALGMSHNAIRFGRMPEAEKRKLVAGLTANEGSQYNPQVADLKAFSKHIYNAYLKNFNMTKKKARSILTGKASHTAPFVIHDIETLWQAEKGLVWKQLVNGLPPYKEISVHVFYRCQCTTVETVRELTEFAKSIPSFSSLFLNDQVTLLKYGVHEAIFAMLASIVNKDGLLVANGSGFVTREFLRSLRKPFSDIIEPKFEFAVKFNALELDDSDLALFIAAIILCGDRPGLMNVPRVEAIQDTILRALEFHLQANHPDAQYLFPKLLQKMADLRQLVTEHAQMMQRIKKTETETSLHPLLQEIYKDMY
Summary of the method: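 GeneBLAzer UAS-bla HEK293H cells carrying a PPARδ construct were exposed to compounds at 37 °C. Beta-lactamase activity was read by FRET fluorescence after 2 h at room temperature with LiveBLAzer B/G substrate.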

[17] = qHTS assay to identify small molecule antagonists of the farnesoid-X-receptor (FXR) signaling pathway - cell viability counter screen (AID 743221; active means well fitted cell-killing curve with a large enough effect in the repeat runs, not every such curve was filed as active; further: nearly all actives have a fitted effect of over 50% in size; further: potency means the concentration at half of the fitted maximal effect)
Summary of the method: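 Compound effects on cell number were measured as CellTiter-Glo luminescence in HEK 293T cells expressing FXR-UAS-bla, after 16 h at 37 C with 50 uM CDCA (final).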

[18] = biological target: Peroxisome proliferator-activated receptor delta (Homo sapiens) (UniProt Q03181); assay: qHTS assay to identify small molecule antagonists of the peroxisome proliferator-activated receptor delta (PPARd) signaling pathway (AID 743215; active means well fitted inhibition curve with a large enough effect in the signal ratio in the repeat runs, not every such curve was filed as active; the % refers to the signal ratio;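 further: cells stimulated with agonist L165041 at 300 nM final during compound exposure; series mostly up to about 62 µM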)
Summary of the method: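 PPARd UAS-bla HEK293H cells were pre-incubated 5 h at 37 C, then given test compounds in DMSO plus agonist L165041 (300 nM final). After 17 h at 37 C, beta-lactamase FRET substrate was added; fluorescence read after 2 h at room temperature.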

[19] = biological target: Bile acid receptor (Homo sapiens) (UniProt Q96RI1); assay: qHTS assay to identify small molecule antagonists of the farnesoid-X-receptor (FXR) signaling pathway (AID 743217; active means well fitted inhibition curve with a large enough effect in the signal ratio in the repeat runs, not every such curve was filed as active; the % refers to the signal ratio)
Summary of the method: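 FXR-UAS-bla HEK 293T cells pre-incubated 5 h at 37 °C, then exposed to compounds with chenodeoxycholic acid (50 uM final) for 16 h at 37 °C. Beta-lactamase reporter read by LiveBLAzer B/G FRET substrate fluorescence after 2 h at room temperature.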

[20] = qHTS assay to identify small molecule agonists of the AP-1 signaling pathway (AID 1159526; calls by dose curve)

Measured: Potency

O=C(O)C1CCC(C(=O)O)CC1 (stereo unspecified)
active: [15] 5.48 µM
not listed: [16] | [17] | [18] | [19] | [20]
inactive: all other assays above

CCCCCCCC/C=C\CCCCCCCC(N)=O
not listed: [3] | [18] | [19] | [20]
inactive: all other assays above

CN1CCC[C@@H]1c1cccnc1
not listed: [4] | [5] | [8] | [16] | [18] | [19] | [20]
inactive: all other assays above

NCCCN(CCO)CCO
not listed: [4] | [6] | [7] | [19] | [20]
inactive: all other assays above

O=C(O)Cc1sc(-c2ccccc2)nc1-c1ccc(Cl)cc1
not listed: [5] | [15] | [18] | [20]
inactive: all other assays above

NC(N)=NN=C(/C=C/c1ccc([N+](=O)[O-])o1)/C=C/c1ccc([N+](=O)[O-])o1
inactive: [10] | [11]
active: [1] 9.44 µM | [2] 9.44 µM | [3] 10.6 µM | [17] 23.7 µM | [8] 10.7 µM | [9] 13.4 µM | [12] 2.11 µM | [13] 7.5 µM | [14] 21.3 µM

CCCCOC(=O)c1ccccc1C(=O)OCC(CC)CCCC (stereo unspecified)
not listed: [6] | [15] | [17] | [19] | [20]
inactive: all other assays above

CC(C)c1cccc(C(C)C)c1NC(=O)NS(=O)(=O)c1cc(C(C)(C)O)co1
not listed: [6] | [7] | [15] | [20]
inactive: all other assays above

Nc1ccc(C(=O)Nc2ccccc2N)cc1
not listed: [2] | [3] | [4] | [5] | [13] | [15] | [18] | [19]
inactive: all other assays above

ClC(Cl)(Cl)c1ccc(C(Cl)(Cl)Cl)cc1
not listed: [4] | [15] | [16] | [18] | [19] | [20]
inactive: all other assays above

C=CCCCCCC
not listed: [5] | [6] | [7] | [15] | [16] | [17] | [18] | [20]
inactive: all other assays above

OC(CCN1CCCCC1)(c1ccccc1)C1CCCCC1 (stereo unspecified)
not listed: [2] | [4] | [5] | [6] | [15] | [19] | [20]
inactive: all other assays above

N#CCc1cccc(C(F)(F)F)c1
not listed: [5] | [6] | [15] | [20]
inactive: all other assays above

Cn1c(N)nc2nc[nH]c2c1=O
active: [13] 27 µM
not listed: [15] | [18] | [20]
inactive: all other assays above

C=CC(=O)OCC(C)OCC(C)OCC(C)OC(=O)C=C (stereo unspecified)
active: [1] 49 µM | [12] 21.7 µM | [13] 30.6 µM
inactive: [17] | [9] | [10] | [11] | [14]

CN1CCC(=C2c3ccccc3CCc3sccc32)CC1
inactive: [16] | [18] | [4] | [7] | [9] | [10] | [11] | [12] | [13] | [14] | [15]

CCCCCCCCCO
not listed: [15] | [16] | [18] | [20]
inactive: all other assays above
